# Screening results from PubChem.
# SUMO Mot1 rescue: yeast Mot1-301 growth rescue at high temperature, primary screen, SUMOylation pathway inhibitor project, S. cerevisiae, ATP luminescence, 38.5C. S. cerevisiae Mot1-301 growth rescue; percent above DMSO median, 100 means doubled. growth rescue, % at 18.8 µM. 320,000 tested, 1% active;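 active = every valid replicate shows activation above 250% relative to neutral control wells; inactive = the rest, any valid replicate at or below 250%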
# ALR H2O2 inh: inhibitors of human ALR sulfhydryl oxidase, primary screen, biochemical, H2O2 detection, HRP-luminol luminescence, single point; FAD-linked sulfhydryl oxidase ALR (Homo sapiens), P55789; purified ALR, DTT oxidation; inhibition, % (test concentration not listed); 290,000 tested, 3.8% active; AID 485317, 2010;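 active = mean replicate inhibition above about 79%, with every replicate also reaching it, limit read from the data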
# Bfl-1 A1 inh: caspase 3/7 activation in MEF A1-2A-BIM cells, primary screen, A1 inhibitor project, cell-based, luminescence, HTS. Caspase-Glo 3/7 luminescence, 3 h; percent of clofoctol response, vehicle zero. 330,000 tested, 0.066% active. caspase activation, % (no concentration beside the values);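 active = over half of replicate activation scores above 10%, or exactly half above 10 with the replicate mean above 10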
# Efflux pump mplx: inhibitors of Candida efflux pumps in yeast, primary screen, S. cerevisiae, Nile Red, multiplex; inhibition, % at 10 µM; 330,000 tested, 0.44% active; AID 485275, 2010; S. cerevisiae Candida pump triplex;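 active = plate passing quality check with inhibition over a set limit, or well fluorescence over plate mean plus 4 SD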;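 note: Nile Red retained in pooled yeast measured as flow cytometry median fluorescence; higher means more Nile Red kept so more efflux inhibition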
# VLA-4 inh: inhibition in human VLA-4 binding assay, primary screen, VLA-4 allosteric modulator project, MLPCN library, flow cytometry, VLA-4 expressing cells; Integrin alpha-4 (Homo sapiens), P13612; ligand binding flow cytometry; inhibition, % (about 7 µM as worked out from the volumes in the protocol); 330,000 tested, 0.2% active; in the data active = inhibition above about 50%
# AHR activator: AHR activators, primary screen, cell-based, luminescence, luciferase reporter, human; Aryl hydrocarbon receptor (Homo sapiens), P35869; AHR-responsive luciferase reporter cells; activation, % at 5 µM; 320,000 tested, 2.5% active; AID 2796, 2010; in the data active = activation above about 47%
# Hits are given with their value; n = inactive; u = inconclusive; x = no result given; + = active, no number. Rows were chosen to be rich in hits. Some 7.2% of all compounds tested hit in one or more screens of this group.
SMILES,SUMO Mot1 rescue,ALR H2O2 inh,Bfl-1 A1 inh,Efflux pump mplx,VLA-4 inh,AHR activator
NC(=O)c1ccc(N2CCN(c3ccc(O)cc3)CC2)c([N+](=O)[O-])c1,n,99,n,n,n,n
CCCCc1nc2cc(Cl)ccc2o1,n,n,n,n,n,n
CCn1c(CSc2nc3ccccc3[nH]2)n[nH]c1=S,n,95.6,n,n,n,n
COc1ccc(Cl)cc1N(C(C)C(=O)NC1CCCC1)S(C)(=O)=O (centres undefined),n,n,n,n,n,n
O=C(NCC1CCCO1)c1cc2cc(F)ccc2[nH]1 (centres undefined),n,n,n,n,n,n
Cc1[nH]c2c(C)cccc2c(=O)c1CN1CCCCCC1,n,n,n,n,n,n
COc1cccc(/C=N/NC(=O)Cn2nc([N+](=O)[O-])cc2C)c1,n,n,n,n,n,n
CCC(C(=O)Nc1ccsc1C(=O)OC)c1ccccc1 (centres undefined),n,x,n,n,n,n
CC[C@@]12C(=O)N(c3cccc(C)c3)C(=O)N1[C@H](c1ccc(OC)cc1)[C@@H]1C(=O)N(C(C)(C)C)C(=O)[C@@H]12,n,n,n,n,n,n
COc1ccccc1CCc1nnc(CCC(=O)N(C)Cc2cccc3ncccc23)o1,n,n,n,n,n,n
Cc1nc2ccccc2c(=O)n1-c1ccc(NS(=O)(=O)c2cc(F)ccc2F)cc1,n,n,n,n,n,n
COC(=O)c1cc(-c2ccc(OC)cc2F)nc2nc(SC)[nH]c(=O)c12,n,n,n,n,n,n
Nc1cc(N)nc(SCC(=O)c2ccccc2)n1,n,99,n,n,n,n
O=S(=O)(O)c1cccc2cccc(Nc3ccccc3)c12,n,99,n,n,n,n
Cc1ccc([C@@H]2CC=C(C(=O)O)[C@H](c3ccccc3F)N2S(=O)(=O)c2ccc(C)cc2)cc1,n,n,n,n,n,n
CCCn1c(N)c(NCCN2CCOCC2)c(=O)[nH]c1=O,n,99.4,n,n,n,n
O=S(=O)(Cc1ccccc1)c1cnc2ccccc2n1,n,x,n,n,n,n
CC(=O)c1ccc(NC(=S)N2C(C)CCCC2C)cc1 (centres undefined),n,n,n,n,n,n
CCn1ncc(Cl)c1C(=O)Nc1cc([N+](=O)[O-])ccc1OC,n,n,n,n,n,60
COC(=O)C1=CN(CC2CCCO2)C=C(C(=O)OC)C1c1cc(OC)c(OC)c(OC)c1 (centres undefined),n,n,n,n,n,n
COc1cc(OC)cc(C(=O)N2CCC(N3CCN(c4ccccc4)CC3)CC2)c1,n,82.4,n,n,n,n
COc1ccc(C(=O)Nc2ccc(S(=O)(=O)N(C)c3ccccc3)cc2)cc1,n,n,n,n,n,n
Cc1cccc(-n2cc(CNCCc3nc(C)cc(C)n3)c(-c3cccc(F)c3)n2)c1,n,n,n,n,n,n
O=C(CSc1nnc(-c2ccc3c(c2)OCO3)n1-c1ccccc1)c1ccccc1,n,n,n,n,n,n
CCN(c1ccccc1)S(=O)(=O)c1cc([N+](=O)[O-])ccc1N,n,n,n,n,n,n
SMILES,SUMO Mot1 rescue,ALR H2O2 inh,Bfl-1 A1 inh,Efflux pump mplx,VLA-4 inh,AHR activator
COC(=O)Cc1cc(=O)oc2cc(O)ccc12,n,n,n,n,n,n
C(=N\Nc1nc2ccccc2[nH]1)/c1c[nH]c2ccccc12,n,99,n,n,n,108
O=C(NCCN1CCN(c2ccccc2)CC1)c1cccc(Cl)c1,n,98,n,n,n,n
COc1ccc(C(=O)Nc2cc(C(C)=O)c(C)oc2=O)cc1,n,92,n,n,n,n
NC(=O)c1ccc(Nc2nnc(-c3ccc(O)cc3)c3ccccc23)cc1,n,95.6,n,n,n,n
COc1cc(-c2nc3ccccn3c2NCc2ccccc2)ccc1SC1CCCCC1,n,n,n,n,n,69
CC(C)c1ccc(NC(=O)C2CCCCC2C(=O)O)cc1 (centres undefined),+,n,n,n,n,n
O=C(CCCn1cncn1)N1CCCC(Nc2ccc(F)cc2)C1 (centres undefined),n,98,n,n,n,x
Cc1ccc(S(=O)(=O)NNC(=S)Nc2ccccc2)cc1,n,98.6,n,n,n,n
CCn1c(N)c(C(=O)NCCCOC)sc1=S,n,99,n,n,n,n
C#CCCCCCCC#CCN(C)C,n,n,n,n,n,n
CCc1ccc2[nH]c(C(=O)Nc3ccc4c(c3)OCO4)cc2c1,n,n,n,n,n,72.2
CCOC(=O)c1c(C)[nH]c2cc(Br)c(OC)cc12,n,n,u,n,n,51.2
CC(Cc1cccnc1)NC(=O)c1cc(COc2c(F)cccc2F)on1 (centres undefined),n,n,n,n,n,48
CC1CCC(NC(=O)CCNS(=O)(=O)c2ccc3c(c2)CCC(=O)N3)CC1 (centres undefined),n,n,n,n,n,n
O=C(CN1CCN(S(=O)(=O)c2ccc(Cl)s2)CC1)N1CCOCC1,n,n,n,n,n,n
COCCCN(C(=O)C(C)Oc1ccc(Br)cc1)c1c(N)n(Cc2ccccc2)c(=O)[nH]c1=O (centres undefined),n,n,n,n,n,n
COc1cc(C)c(C(=O)Oc2cc(C)c(C(=O)O)c(O)c2C)c(OC)c1C,n,89,n,n,n,n
COC(=O)CCN1CCC(c2cc(-c3cccc(C(F)(F)F)c3)n[nH]2)CC1,319.6,n,n,n,n,n
COCCNC(=O)C(C)OC(=O)c1cc2sccc2n1C (centres undefined),n,x,n,n,n,n
CC(C)C(NS(=O)(=O)c1cccs1)C(=O)NCc1ccc2c(c1)OCO2 (centres undefined),n,x,n,n,n,n
COc1ccccc1CNC(=O)COC(=O)c1ccc(C)s1,n,x,n,n,n,n
O=C(N/N=C/c1ccc(O)cc1)c1csc2c1CCCC2,n,99,n,n,n,n
COc1ccc(C(C[N+](=O)[O-])c2c(C)[nH]c3ccccc23)cc1OC (centres undefined),n,n,n,n,n,60
CC(C)c1ccc(/C=C/C(=O)NC(=S)NN2CCOCC2)cc1,n,80,n,n,n,x
CCOC(=O)c1ccc(NC(=O)CC2OCCN(CC)C2=O)cc1 (centres undefined),x,86,n,n,n,n
CCn1c(SCC(=O)Nc2ccc(C)cc2)nc(O)cc1=O,n,98.9,n,n,n,n
COc1ccc2c(-c3cc4ccc(OCc5ccc(F)cc5)cc4oc3=O)cc(=O)oc2c1,n,x,9.6,n,n,n
